# Assay results from ChEMBL document CHEMBL1961873, “Compounds: GSK PKIS; Assays: Nanosyn kinase panel” (2012).
# Assays:
# [1] = biological target: Serine/threonine-protein kinase pim-2 (Homo sapiens) (UniProt Q9P1W9); conditions: at 1 µM;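 note: each value is a mean of the inhibition measurements against the kinase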
# [2] = biological target: Serine/threonine-protein kinase pim-3 (Homo sapiens) (UniProt Q86V86); conditions: at 0.1 µM
# [3] = biological target: Serine/threonine-protein kinase pim-3 (Homo sapiens) (UniProt Q86V86); conditions: at 1 µM
# [4] = biological target: T1, MAP kinase-activated protein kinase 5 (Homo sapiens) (UniProt Q8IW41); conditions: at 0.1 µM
# T1 sequence (whole entry): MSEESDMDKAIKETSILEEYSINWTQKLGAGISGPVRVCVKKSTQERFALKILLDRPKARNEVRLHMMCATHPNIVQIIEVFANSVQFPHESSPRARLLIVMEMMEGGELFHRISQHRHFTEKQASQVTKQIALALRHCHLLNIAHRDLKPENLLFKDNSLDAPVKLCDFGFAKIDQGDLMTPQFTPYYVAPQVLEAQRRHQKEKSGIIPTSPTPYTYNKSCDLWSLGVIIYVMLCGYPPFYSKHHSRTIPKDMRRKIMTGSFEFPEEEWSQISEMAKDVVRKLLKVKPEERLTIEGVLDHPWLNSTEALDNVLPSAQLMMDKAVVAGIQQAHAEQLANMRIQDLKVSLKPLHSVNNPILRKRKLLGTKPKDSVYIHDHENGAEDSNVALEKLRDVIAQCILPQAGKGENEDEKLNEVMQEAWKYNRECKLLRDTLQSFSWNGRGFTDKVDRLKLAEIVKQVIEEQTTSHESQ
# [5] = biological target: T1, MAP kinase-activated protein kinase 5 (Homo sapiens); conditions: at 1 µM
# [6] = biological target: Serine/threonine-protein kinase SIK1 (Homo sapiens) (UniProt P57059); conditions: at 0.1 µM
# Sequence of Serine/threonine-protein kinase SIK1 (Homo sapiens) (P57059 whole entry): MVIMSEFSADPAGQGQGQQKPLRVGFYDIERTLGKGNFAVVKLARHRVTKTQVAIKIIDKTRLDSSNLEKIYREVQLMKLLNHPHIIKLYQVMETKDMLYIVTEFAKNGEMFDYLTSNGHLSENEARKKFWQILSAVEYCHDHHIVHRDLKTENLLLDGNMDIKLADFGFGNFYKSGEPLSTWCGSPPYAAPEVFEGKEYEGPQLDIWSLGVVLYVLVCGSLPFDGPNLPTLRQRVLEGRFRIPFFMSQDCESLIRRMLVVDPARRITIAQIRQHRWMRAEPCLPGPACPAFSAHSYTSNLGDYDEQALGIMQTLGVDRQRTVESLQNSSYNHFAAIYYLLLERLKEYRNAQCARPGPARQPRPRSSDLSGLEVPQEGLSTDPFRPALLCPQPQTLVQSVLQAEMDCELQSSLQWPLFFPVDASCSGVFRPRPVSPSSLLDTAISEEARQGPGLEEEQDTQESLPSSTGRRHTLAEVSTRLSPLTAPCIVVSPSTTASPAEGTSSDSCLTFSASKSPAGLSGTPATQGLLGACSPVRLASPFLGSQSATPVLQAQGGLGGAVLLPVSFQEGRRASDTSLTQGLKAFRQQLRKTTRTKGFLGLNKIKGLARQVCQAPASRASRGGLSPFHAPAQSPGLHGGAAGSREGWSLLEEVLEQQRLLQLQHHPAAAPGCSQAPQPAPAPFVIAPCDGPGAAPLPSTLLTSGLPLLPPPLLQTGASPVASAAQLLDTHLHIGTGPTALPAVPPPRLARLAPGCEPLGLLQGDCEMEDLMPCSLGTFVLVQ
# [7] = biological target: Serine/threonine-protein kinase SIK1 (Homo sapiens) (UniProt P57059); conditions: at 1 µM
# [8] = biological target: Serine/threonine-protein kinase SIK2 (Homo sapiens) (UniProt Q9H0K1); conditions: at 0.1 µM
# Sequence of Serine/threonine-protein kinase SIK2 (Homo sapiens) (Q9H0K1 whole entry, looked up): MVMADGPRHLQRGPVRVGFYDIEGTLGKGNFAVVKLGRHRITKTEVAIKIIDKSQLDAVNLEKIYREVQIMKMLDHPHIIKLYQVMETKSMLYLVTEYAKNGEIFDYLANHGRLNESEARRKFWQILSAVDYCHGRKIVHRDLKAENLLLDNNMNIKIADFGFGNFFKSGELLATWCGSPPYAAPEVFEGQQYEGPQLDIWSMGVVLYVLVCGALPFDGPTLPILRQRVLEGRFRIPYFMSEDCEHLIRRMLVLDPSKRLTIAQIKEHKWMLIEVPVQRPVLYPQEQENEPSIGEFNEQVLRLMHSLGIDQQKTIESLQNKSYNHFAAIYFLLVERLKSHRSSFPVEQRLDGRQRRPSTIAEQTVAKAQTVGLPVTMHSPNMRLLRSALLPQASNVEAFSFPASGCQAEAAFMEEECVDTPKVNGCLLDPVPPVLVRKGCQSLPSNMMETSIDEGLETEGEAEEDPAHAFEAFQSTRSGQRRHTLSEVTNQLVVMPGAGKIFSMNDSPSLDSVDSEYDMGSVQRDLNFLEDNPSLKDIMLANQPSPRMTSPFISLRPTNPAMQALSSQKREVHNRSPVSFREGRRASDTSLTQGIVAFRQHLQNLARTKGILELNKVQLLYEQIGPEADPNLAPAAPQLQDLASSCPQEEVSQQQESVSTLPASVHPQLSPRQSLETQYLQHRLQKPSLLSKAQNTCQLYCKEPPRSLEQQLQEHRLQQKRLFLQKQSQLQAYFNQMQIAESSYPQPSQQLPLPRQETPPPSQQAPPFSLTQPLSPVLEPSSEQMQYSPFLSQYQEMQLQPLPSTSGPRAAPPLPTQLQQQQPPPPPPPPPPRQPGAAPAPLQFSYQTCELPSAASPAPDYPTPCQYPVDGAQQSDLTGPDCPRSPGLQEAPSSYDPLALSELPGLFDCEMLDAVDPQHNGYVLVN
# [9] = biological target: Serine/threonine-protein kinase SIK2 (Homo sapiens) (UniProt Q9H0K1); conditions: at 1 µM
# [10] = biological target: T2, Serine/threonine-protein kinase TBK1 (Homo sapiens) (UniProt Q9UHD2); conditions: at 0.1 µM
# T2 sequence (whole entry): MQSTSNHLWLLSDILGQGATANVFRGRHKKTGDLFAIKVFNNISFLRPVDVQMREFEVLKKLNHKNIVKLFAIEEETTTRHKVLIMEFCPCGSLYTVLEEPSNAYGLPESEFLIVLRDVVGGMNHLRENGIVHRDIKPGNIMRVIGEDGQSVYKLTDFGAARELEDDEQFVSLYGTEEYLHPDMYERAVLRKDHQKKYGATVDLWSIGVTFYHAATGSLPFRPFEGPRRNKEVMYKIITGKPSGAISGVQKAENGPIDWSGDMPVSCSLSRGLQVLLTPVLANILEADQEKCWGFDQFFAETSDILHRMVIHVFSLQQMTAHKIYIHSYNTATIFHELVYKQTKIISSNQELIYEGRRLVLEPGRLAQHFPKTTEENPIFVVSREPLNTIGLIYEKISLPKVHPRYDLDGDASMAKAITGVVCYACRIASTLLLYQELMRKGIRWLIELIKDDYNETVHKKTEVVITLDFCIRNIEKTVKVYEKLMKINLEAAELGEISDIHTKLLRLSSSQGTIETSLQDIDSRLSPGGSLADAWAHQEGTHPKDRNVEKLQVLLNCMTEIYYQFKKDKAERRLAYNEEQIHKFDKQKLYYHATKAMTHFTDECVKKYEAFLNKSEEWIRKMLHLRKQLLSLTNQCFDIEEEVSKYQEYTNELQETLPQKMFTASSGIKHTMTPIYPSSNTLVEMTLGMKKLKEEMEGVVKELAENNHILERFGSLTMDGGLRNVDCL
# [11] = biological target: T2, Serine/threonine-protein kinase TBK1 (Homo sapiens); conditions: at 1 µM
# [12] = biological target: T3, Testis-specific serine/threonine-protein kinase 1 (Homo sapiens) (UniProt Q9BXA7); conditions: at 0.1 µM
# T3 sequence (whole entry): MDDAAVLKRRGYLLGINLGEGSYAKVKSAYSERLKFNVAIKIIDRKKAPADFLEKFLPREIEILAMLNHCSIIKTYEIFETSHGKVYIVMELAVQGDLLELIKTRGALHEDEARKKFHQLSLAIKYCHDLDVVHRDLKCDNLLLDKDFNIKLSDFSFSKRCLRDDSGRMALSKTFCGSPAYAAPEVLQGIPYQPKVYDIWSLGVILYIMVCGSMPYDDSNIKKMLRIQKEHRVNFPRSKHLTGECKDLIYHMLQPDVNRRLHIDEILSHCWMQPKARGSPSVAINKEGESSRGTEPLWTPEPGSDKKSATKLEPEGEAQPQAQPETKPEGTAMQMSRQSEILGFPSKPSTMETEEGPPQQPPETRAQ
# [13] = biological target: T3, Testis-specific serine/threonine-protein kinase 1 (Homo sapiens); conditions: at 1 µM
# [14] = biological target: T4, Testis-specific serine/threonine-protein kinase 2 (Homo sapiens) (UniProt Q96PF2); conditions: at 0.1 µM
# T4 sequence (whole entry): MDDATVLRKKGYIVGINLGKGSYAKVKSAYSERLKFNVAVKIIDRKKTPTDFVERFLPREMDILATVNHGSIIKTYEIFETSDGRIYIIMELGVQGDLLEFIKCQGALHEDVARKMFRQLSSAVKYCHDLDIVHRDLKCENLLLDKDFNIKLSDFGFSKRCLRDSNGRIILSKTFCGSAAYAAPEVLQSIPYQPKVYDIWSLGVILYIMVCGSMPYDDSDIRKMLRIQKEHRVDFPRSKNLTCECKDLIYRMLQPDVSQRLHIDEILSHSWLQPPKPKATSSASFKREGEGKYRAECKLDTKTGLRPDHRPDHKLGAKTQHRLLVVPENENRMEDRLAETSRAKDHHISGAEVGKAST
# [15] = biological target: T4, Testis-specific serine/threonine-protein kinase 2 (Homo sapiens); conditions: at 1 µM
# [16] = biological target: Casein kinase I isoform alpha (Homo sapiens) (UniProt P48729); conditions: at 0.1 µM
# Sequence of Casein kinase I isoform alpha (Homo sapiens) (P48729 2-337 limits assumed): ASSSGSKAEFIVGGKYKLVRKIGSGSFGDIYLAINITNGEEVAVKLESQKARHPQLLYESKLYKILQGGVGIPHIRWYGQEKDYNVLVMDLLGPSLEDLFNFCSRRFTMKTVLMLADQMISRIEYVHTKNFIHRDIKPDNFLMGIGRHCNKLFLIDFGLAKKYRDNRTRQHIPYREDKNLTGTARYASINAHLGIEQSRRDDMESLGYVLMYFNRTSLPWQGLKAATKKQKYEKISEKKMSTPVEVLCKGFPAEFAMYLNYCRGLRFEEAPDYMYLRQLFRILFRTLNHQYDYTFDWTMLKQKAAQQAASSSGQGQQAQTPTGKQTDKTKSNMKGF
# [17] = biological target: Casein kinase I isoform alpha (Homo sapiens) (UniProt P48729); conditions: at 1 µM
# [18] = biological target: Casein kinase I isoform gamma-1 (Homo sapiens) (UniProt Q9HCP0); conditions: at 0.1 µM
# Sequence of Casein kinase I isoform gamma-1 (Homo sapiens) (Q9HCP0 whole entry, looked up, canonical isoform): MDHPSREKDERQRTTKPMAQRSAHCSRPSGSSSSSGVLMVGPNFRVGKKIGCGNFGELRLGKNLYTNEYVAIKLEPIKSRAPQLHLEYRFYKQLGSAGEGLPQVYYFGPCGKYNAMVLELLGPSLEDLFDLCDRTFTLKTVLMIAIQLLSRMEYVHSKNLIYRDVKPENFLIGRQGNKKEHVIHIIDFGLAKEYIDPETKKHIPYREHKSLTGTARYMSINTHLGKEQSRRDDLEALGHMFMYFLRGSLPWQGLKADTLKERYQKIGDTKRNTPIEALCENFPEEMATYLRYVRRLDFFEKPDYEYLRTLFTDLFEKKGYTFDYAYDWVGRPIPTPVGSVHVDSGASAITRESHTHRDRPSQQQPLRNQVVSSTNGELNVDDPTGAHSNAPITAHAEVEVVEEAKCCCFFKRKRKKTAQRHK
# [19] = biological target: Casein kinase I isoform gamma-1 (Homo sapiens) (UniProt Q9HCP0); conditions: at 1 µM
# [20] = biological target: Casein kinase I isoform gamma-2 (Homo sapiens) (UniProt P78368); conditions: at 0.1 µM;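 note: values are mean inhibition figures reported as part of the GSK PKIS dataset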
# Sequence of Casein kinase I isoform gamma-2 (Homo sapiens) (P78368 whole entry, looked up, canonical isoform): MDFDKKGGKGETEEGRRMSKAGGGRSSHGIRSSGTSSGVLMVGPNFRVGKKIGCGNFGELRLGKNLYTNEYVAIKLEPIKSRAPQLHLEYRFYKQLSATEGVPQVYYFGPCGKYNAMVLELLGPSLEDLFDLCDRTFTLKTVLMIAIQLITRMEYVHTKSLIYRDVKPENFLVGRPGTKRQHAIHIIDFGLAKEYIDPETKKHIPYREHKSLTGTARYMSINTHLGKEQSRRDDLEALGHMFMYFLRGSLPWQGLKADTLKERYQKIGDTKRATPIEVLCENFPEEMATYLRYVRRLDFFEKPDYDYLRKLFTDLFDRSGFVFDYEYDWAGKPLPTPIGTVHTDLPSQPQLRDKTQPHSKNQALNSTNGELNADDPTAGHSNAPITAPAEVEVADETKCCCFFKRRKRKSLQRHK
# Sequence of Serine/threonine-protein kinase pim-2 (Homo sapiens) (Q9P1W9 whole entry, looked up): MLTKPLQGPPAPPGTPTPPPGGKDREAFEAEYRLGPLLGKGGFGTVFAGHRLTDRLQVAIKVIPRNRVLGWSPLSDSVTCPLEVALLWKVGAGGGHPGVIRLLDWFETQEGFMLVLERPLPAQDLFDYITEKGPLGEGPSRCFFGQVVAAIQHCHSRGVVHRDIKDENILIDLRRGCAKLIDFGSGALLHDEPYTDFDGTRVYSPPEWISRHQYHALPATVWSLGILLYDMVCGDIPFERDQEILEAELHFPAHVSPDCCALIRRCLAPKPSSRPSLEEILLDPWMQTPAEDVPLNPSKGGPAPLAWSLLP
Structure (SMILES),inhibition [1] [%],inhibition [2] [%],inhibition [3] [%],inhibition [4] [%],inhibition [5] [%],inhibition [6] [%],inhibition [7] [%],inhibition [8] [%],inhibition [9] [%],inhibition [10] [%],inhibition [11] [%],inhibition [12] [%],inhibition [13] [%],inhibition [14] [%],inhibition [15] [%],inhibition [16] [%],inhibition [17] [%],inhibition [18] [%],inhibition [19] [%],inhibition [20] [%]
COc1cccc(-c2c[nH]c3c(N/N=C/c4ccncc4)ncnc23)c1,1.1,0.71,2.78,0.16,-1.66,10.7,48.9,28.6,67.4,3.26,34.6,1.82,-0.71,0.73,-2.11,5.65,7.98,1.21,4.05,0.6
CN(C)CCOc1ccc(-c2nc(-c3ccncc3)c(-c3ccc4c(c3)CC/C4=N\O)[nH]2)cc1,0.05,-0.36,2.58,1.42,1.59,2.53,3.64,6.15,2.63,1.69,3.98,1.85,2.25,3.34,2.43,3.41,7.2,2.51,4.6,2.26
CCN1CCC(CC(=O)Nc2n[nH]c3nnc(-c4cccc(F)c4F)cc23)CC1,1.56,1.76,2.5,1.08,1.15,4.85,5.87,-1.82,1.81,1.12,4.19,2.14,1.72,3.15,1.74,0.5,-1.29,0.85,2.08,-0.21
COc1ccc(-c2cc3c(N)ncnc3o2)cc1,2.23,1.44,6.86,-0.43,-0.51,-3.64,12,5.43,7.33,0.41,1.62,-1.68,1.43,-1.12,-0.58,-2.35,-1.14,-1.13,-0.49,-0.59
Fc1ccc(-c2nn3ccccc3c2-c2ccncc2)cc1,-0.05,-0.94,-1.43,0.01,-0.42,1.08,4.41,0,14.9,2.66,0.18,1.12,1.44,-0.56,0.24,13.7,58.4,1.48,8.01,1.65
COc1ccc(-c2cc(-c3c[nH]nc3-c3ccccn3)ccn2)cc1,1.29,0.79,1.9,2.14,4.32,11.2,7.23,3.82,11.3,4.48,6.38,3.33,5.54,2.38,3.88,3.31,11.5,4.71,5.78,3.51
Cc1cccc2c1NC(=O)/C2=N\Nc1ccc(S(N)(=O)=O)cc1,0.28,-0.05,-2.33,0.84,-0.06,6.76,2.58,7.86,2.38,2.84,3.42,1.83,3.05,0.81,-1.61,1.01,4.19,2.88,3.11,1.59
COc1ccc2c(-c3ccnc(Nc4cccc(OC(F)(F)F)c4)n3)cnn2n1,0.02,0.74,1.07,1.98,3.27,7.04,12.8,9.16,12.1,7.22,31.6,3.88,7,3.39,2.18,2.85,9.17,3.59,6.06,3.21
COc1cc(Nc2nccc(Nc3ccc4c(C)n[nH]c4c3)n2)cc(OC)c1OC,1.57,2.01,-0.7,-0.04,-1.77,8.95,51.2,4.45,28,4.57,26.3,1.79,12.6,-0.93,-0.95,0.44,0.47,2.35,1.23,-0.28
CCn1cc(-c2ccnc3[nH]ccc23)c(-c2cccc(NC(=O)Nc3ccc(OCc4ccccc4)cc3)c2)n1,0.13,-0.81,-1.13,-0.44,-0.98,1.1,3.35,-4.91,-0.71,-0.45,-0.26,1.75,1.5,-0.38,-0.63,-1.12,-1.47,1,1.59,0.29
NS(=O)(=O)c1ccc(Nc2ncc(-c3ccccc3)o2)cc1,0.32,-0.13,0.88,1.46,1.61,6.09,9.25,6.43,18.9,3.13,8.12,1.35,2.89,1.54,1.1,1.88,7.88,2.83,4.94,2.8
Nc1nc(-c2ccc(F)cc2)c(-c2ccc3ncccc3n2)s1,0.96,0.41,2.02,1.52,2.44,11.6,7.23,8.76,11.6,3.41,6.6,4.27,6.63,2.36,2.23,3.47,15.2,4.29,10.5,3.47
COc1cc2ncn(-c3cc(OCc4ccccc4C(F)(F)F)c(C(=O)N(C)C)s3)c2cc1OC,0.27,-0.34,0.56,0.07,0.04,2.6,15.2,4.39,9.54,2.13,0.81,1.76,1.34,0.13,0.32,0.11,0.76,-0.13,0.81,0.13
